This is part of a sample that, as a whole, favours compounds with a hit. Of some 83,000 tested, about 20% had one in any assay.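 A percent growth of 40 corresponds to 60% growth inhibition; 0 means no net growth; -100 means all cells died. Active threshold: below 10.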 Unmarked numbers belong to inactive results. Activity calls are given as the source filed them.
What was measured:
Test in all cases: NCI-60 one-dose screen, 48 h (100 = growth as untreated, 0 = no growth, -100 = all killed)
Details in all cases: 10 µM unless noted
SK-MEL-2 melanoma = tested on: SK-MEL-2 melanoma
EKVX NSCLC = tested on: EKVX NSCLC
SN12C renal = tested on: SN12C renal
UO-31 renal = tested on: UO-31 renal
TK-10 renal = tested on: TK-10 renal
CAKI-1 renal = tested on: CAKI-1 renal
A498 renal = tested on: A498 renal
CCRF-CEM leukemia = tested on: CCRF-CEM leukemia
MOLT-4 leukemia = tested on: MOLT-4 leukemia
ACHN renal = tested on: ACHN renal

Compound | growth (SK-MEL-2 melanoma) | growth (EKVX NSCLC) | growth (SN12C renal) | growth (UO-31 renal) | growth (TK-10 renal) | growth (CAKI-1 renal) | growth (A498 renal) | growth (CCRF-CEM leukemia) | growth (MOLT-4 leukemia) | growth (ACHN renal)
COc1ccc(NC(=O)c2ccc(C(F)(F)F)nc2Nc2ccc(Cl)cc2C)cc1Cl | 31.9% | 11.3% | 24% | 9.94% (active) | 60% | 19.9% | 11.5% | 11% | 8.09% (active) | 
C#CC[C@@H]1C[C@]2(C)[C@H]3CC[C@@H]4[C@H]5C(C(=C)C)CC[C@]5(C(=O)NCCCCN)CC[C@@]4(C)[C@]3(C)CC[C@H]2C(C)(C)[C@H]1OC(C)=O (some centres undefined) | 61% | 90.1% | -82.9% (active) |  | -92.9% (active) | -98.8% (active) | 108% | -11% (active) |  | -98.3% (active)
CCNS(=O)(=O)c1ccc(C)cc1 | 116% | 106% | 98.5% | 97.3% | 115% |  |  | 89.7% | 95.9% | 
O=C(O)c1ccccc1N=Cc1ccccc1 | 108% | 101% | 110% |  | 103% | 96.3% | 117% | 88.5% | 94.6% | 105%
COc1cc(Cn2c(-c3ccccc3)cc3c2-c2oncc2CC3)cc(OC)c1OC | 31.4% | 38.3% | 49.3% |  | 47.1% | 0% (active) | 2.81% (active) | 16.9% | 14.1% | 48.2%
Cn1nc(C(F)(F)F)cc1-c1c[nH]c(OCc2ccc(Cl)cc2)c(-c2ccc(Cl)c(C(F)(F)F)c2)c1=O | -31.4% (active) | 5.56% (active) | 4.1% (active) | -1.38% (active) | 3.46% (active) | -22.7% (active) | -60.9% (active) | 10.5% | -9.43% (active) | 
Nc1nc2ccc([C@@H]3Nc4ccc5[nH]ncc5c4[C@H]4[C@H]5CCC(C5)[C@H]43)cc2s1 | -1.54% (active) | 16.2% | 11.4% |  | 46.3% | 29.8% | -2.86% (active) | 21.2% | 7.02% (active) | 29.7%
COc1ccc2[nH]c(O)c(/C=c3/ccc4c(c3)N=C(c3ccc(F)cc3)N=4)c2c1 | 110% | 80.4% | 50.2% | 63.2% | 116% | 20.1% | 92.9% | 42.5% | 67.7% | 
